From PubChem BioAssay AID1159580 (chemical genetic matrix, 2015)
“And” between values parts separate entries of the source, which are not always exact repeats. Equal values may be shown once. About 2,000 (36%) of roughly 5,500 compounds were called active. Another 18% or so got no clear call; they are omitted. Rule as the data show it: active = normalized growth mostly below about 0.91 (no sharp cut-off); inconclusive = no clear call, values can overlap the other calls; inactive = mostly above about 0.92. This is one part of the list.

Assay: chemical genetic growth profiling, strain panel (AID 1159580);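 also: tested at 20 µM; growth read once vehicle control cultures reached saturation at 30 °C; 1 = growth at the plate median or of vehicle wells; lower values mean less growth of the strain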
Details: S. cerevisiae deletion strains, growth OD

Measured: normalized growth

CC(C)NCC(O)c1cc(O)cc(O)c1 (stereo not drawn)
inactive: locus YAL013W, strain DEP1, active compounds read low 1.03 | locus YAL021C, strain ccr4, active compounds read low 0.974 | locus YAL026C, strain drs2, active compounds read low 1 | locus YAL030W, strain snc1, active compounds read low 0.994 | locus YAL040C, strain CLN3, active compounds read low 1.02 | locus YBL061C, strain skt5, active compounds read low 0.991 | locus YBR009C, strain hhf1, active compounds read low 1.01 | locus YBR021W, strain FUR4, active compounds read low 1.02 | locus YBR023C, strain chs3, active compounds read low 0.984 | locus YBR171W, strain sec66, active compounds read low 0.998 | locus YBR229C, strain ROT2, active compounds read low 1 | locus YBR231C, strain swc5, active compounds read low 0.993 | locus YBR279W, strain paf1, active compounds read low 0.992 | locus YCL011C, strain gbp2, active compounds read low 0.982 | locus YCL016C, strain dcc1, active compounds read low 0.976 | locus YCL029C, strain bik1, active compounds read low 0.983 | locus YCL061C, strain MRC1 (second series), active compounds read low 1.01 | locus YCL061C, strain MRC1, active compounds read low 0.991 | locus YCL069W, strain vba3, active compounds read low 0.992 | locus YCR088W, strain abp1, active compounds read low 0.994 | locus YDL005C, strain med2, active compounds read low 1 | locus YDL035C, strain GPR1, active compounds read low 1.01 | locus YDL040C, strain nat1, active compounds read low 0.994 | locus YDL074C, strain BRE1, active compounds read low 1.01 | locus YDL101C, strain DUN1, active compounds read low 1 | locus YDL134C, strain PPH21, active compounds read low 1.01 | locus YDL185W, strain tfp1, active compounds read low 0.964 | locus YDL192W, strain arf1, active compounds read low 0.984 | locus YDR001C, strain nth1, active compounds read low 0.983 | locus YDR069C, strain doa4, active compounds read low 1.01 | locus YDR101C, strain arx1, active compounds read low 1.02 | locus YDR137W, strain rgp1, active compounds read low 0.977 | locus YDR150W, strain NUM1, active compounds read low 0.996 | locus YDR159W, strain sac3, active compounds read low 1.03 | locus YDR162C, strain NBP2, active compounds read low 1.01 | locus YDR195W, strain ref2 0.982 | locus YDR297W, strain sur2, active compounds read low 0.989 | locus YDR318W, strain mcm21, active compounds read low 0.982 | locus YDR334W, strain swr1, active compounds read low 0.974 | locus YDR335W, strain msn5, active compounds read low 1 | locus YDR363W, strain ESC2, active compounds read low 1.05 | locus YDR388W, active compounds read low 1 | locus YDR392W, strain spt3, active compounds read low 0.928 | locus YDR502C, strain sam2, active compounds read low 0.993 | locus YEL003W, strain gim4, active compounds read low 1 | locus YEL037C, strain rad23, active compounds read low 0.989 | locus YEL061C, strain CIN8 (second series), active compounds read low 0.98 | locus YEL061C, strain CIN8, active compounds read low 0.995 | locus YER002W, strain NOP16, active compounds read low 0.991 | locus YER015W, strain faa2, active compounds read low 0.988 | locus YER016W, strain bim1, active compounds read low 0.999 | locus YER110C, active compounds read low 0.973 | locus YER111C, strain swi4, active compounds read low 0.978 | locus YER155C, strain BEM2 (second series), active compounds read low 1 | locus YER155C, strain BEM2, active compounds read low 1 | locus YER167W, strain BCK2, active compounds read low 0.995 | locus YFR010W, strain ubp6, active compounds read low 0.992 | locus YGL078C, strain dbp3, active compounds read low 0.969 | locus YGL086W, strain mad1, active compounds read low 1.01 | locus YGL167C, strain pmr1, active compounds read low 0.991 | locus YGL173C, strain kem1, active compounds read low 1 | locus YGL227W, strain vid30, active compounds read low 0.995 | locus YGL240W, strain doc1, active compounds read low 1.01 | locus YGL248W, strain PDE1, active compounds read low 1 | locus YGL253W, strain hxk2, active compounds read low 0.974 | locus YGR135W, strain pre9, active compounds read low 0.949 | locus YGR229C, strain SMI1, active compounds read low 1.03 | locus YGR252W, strain gcn5, active compounds read low 0.963 | locus YHR013C, strain ard1, active compounds read low 0.961 | locus YHR027C, strain rpn1, active compounds read low 1.02 | locus YHR030C, strain SLT2, active compounds read low 1.01 and 0.952 | locus YHR079C, strain IRE1 (second series), active compounds read low 0.988 | locus YHR079C, strain IRE1, active compounds read low 0.964 | locus YHR094C, strain hxt1, active compounds read low 1 | locus YHR129C, strain ARP1, active compounds read low 1 | locus YHR142W, strain chs7, active compounds read low 0.967 | locus YHR200W, strain rpn10, active compounds read low 0.985 | locus YIL066C, strain RNR3, active compounds read low 0.997 | locus YIL073C, strain SPO22, active compounds read low 0.938 | locus YIL125W, strain kgd1, active compounds read low 1.01 | locus YIR030C, strain dcg1, active compounds read low 0.978 | locus YJL092W, strain hpr5, active compounds read low 0.988 | locus YJL095W, strain BCK1 (second series), active compounds read low 0.994 | locus YJL095W, strain BCK1, active compounds read low 0.986 and 0.963 | locus YJL115W, strain asf1, active compounds read low 0.977 | locus YJL129C, strain trk1, active compounds read low 0.983 | locus YJL134W, strain LCB3, active compounds read low 1.01 | locus YJL154C, strain vps35, active compounds read low 1.02 | locus YJL164C, strain tpk1, active compounds read low 0.993 | locus YJL166W, strain qcr8, active compounds read low 0.974 | locus YJL168C, strain set2, active compounds read low 0.999 | locus YJL187C, strain SWE1 (second series), active compounds read low 0.995 | locus YJL187C, strain SWE1, active compounds read low 0.987
